The structures appear in SMILES notation. About 6,800 (1.8%) of roughly 370,000 compounds were called active. This is one part of a sample in which actives are shown more often than they occur. Values without a mark were called inactive.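 The calls were made as follows: active = activation above a cutoff set at the mean of all screened compounds plus 3 SD (cut at about 10% in these data); inactive = the rest.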

The subject of the assay is Nuclear hormone receptor DAF-12 (Heterodera glycines), GAL4 fusion. Nature of the assay: hgDAF-12 GAL4 fusion reporter activation – cell-based, luminescence, HEK293, UAS-luciferase, primary screen (AID 687014).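 Also: 0% = DMSO wells and 100% = sodium butyrate wells.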 The note with it: HEK293 GAL4-hgDAF12 UAS-luciferase reporter, agonist luminescence; at 6.8 µM; stronger effect = higher value; normalized to butyrate control.
In the case of `Cn1c(N)c(C(=O)COC(=O)c2ccccc2NCc2ccco2)c(=O)n(C)c1=O`, the activation was -0.34%.

For `CC(=O)c1ccc(OC(=O)N2CCOCC2)cc1`, the activation was 1.11%.

On to `Brc1ccc(C2CC(c3ccccc3)=Nc3ccccc3N2)cc1` (stereo not drawn), for which the activation was 17.3% (active).

On to `CN(C(=O)c1cc2c(=O)n3ccccc3nc2s1)C1CCCCC1`, for which the activation is 13% (active).

`Cc1ccc(CN2CCN(Cc3ccccc3-c3ccco3)CC2CCO)o1` (stereo not drawn): the activation is -2.88%.

As to `Cc1cc(O)cc(O)c1C(=O)Cc1cnn(-c2ccccc2)c1`, the activation was -1.43%.

With `Cc1ccc2cc(/C=N/Nc3ccc(C(=O)O)cc3)c(Cl)nc2c1`, the activation was 11.9% (active).

On to `Oc1ccc(/C=C/c2c(F)cccc2F)c2cccnc12`, for which the activation is -6.27%.

Consider `COc1cccc(NC(=O)CN(C)C(=O)CSC(=S)N2CCCC2)c1`, for which the activation was 2.56%.

As to `C/C(=N\NC(=S)Nc1ccc(C)cc1)c1cc2ccccc2o1`, the activation is 0.54%.

In the case of `CSCC[C@H](NC(=O)OC(C)(C)C)C(=O)N/N=C/c1cc2ccc(C)cc2nc1Cl`, the activation is -1.8%.

As to `CC(C)CNc1cccc2c1S(=O)(=O)N[C@H](C)CO2`, the activation is -0.06%.

As to `Cc1ccc(NNC(=O)c2cccs2)cc1Cl`, the activation is 1.51%.

`O=C(N/N=C/c1sc(N2CCCCC2)nc1-c1cccs1)c1cccnc1`: the activation was 1.92%.

On to `O=C(Nc1ncccc1O)c1ccc(C(=O)c2ccccc2)cc1`, for which the activation was 85% (active).

Regarding `Cc1ccc2[nH]c(=O)c(CN(CC3COCCO3)C(=O)Nc3ccccc3C)cc2c1` (stereo not drawn), the activation was -1.5%.

Take `COC(=O)c1c(NC(C)=O)sc(C(=O)Nc2ccccc2OC)c1C`: the activation is -3.24%.

Take `Cc1cc(=O)n2nc(N3CCCC(C(=O)N4CCN(C)CC4)C3)sc2n1` (stereo not drawn): the activation was -0.62%.

With `O=C(NC1CCCC1)C(c1ccccn1)N(C(=O)c1csnn1)C1CCCC1` (stereo not drawn), the activation is -0.77%.

Turning to `Cc1ccc(-n2c(SCC(=O)Nc3ccc(S(=O)(=O)Nc4nccs4)cc3)nnc2-c2ccncc2)cc1`, the activation is -0.9%.

For the compound `CCOC(=O)C1CCCN(C(=O)c2cc(-c3cccs3)oc2C)CC1` (stereo not drawn), the activation was -2.05%.

With `CCN(CC(=O)Nc1ccc(C)c(S(=O)(=O)N(C)C)c1)Cc1ccccc1`, the activation was 2.76%.

As for `Cc1cc(NC(=O)CSc2nnnn2-c2ccc(F)cc2)no1`, the activation is 1.39%.

Take `CC(C)(C)c1ccc(C(=O)Nc2cc(Cl)c(Br)cc2C(=O)O)cc1`: the activation is -1.36%.

For the compound `CSc1ccc(/C=N/NC(=O)c2cccc(Cl)c2)cc1`, the activation is 15.8% (active).

With `N#Cc1ccc(OC[C@@H](O)CN2CCC(C(O)(c3ccccc3)c3ccccc3)CC2)c(F)c1`, the activation is -0.04%.

As to `N[C@@H](Cc1ccccc1)C(=O)N1CCC[C@@H]1C(=O)N1CCC2CCN(S(=O)(=O)c3ccccc3)CC21` (stereo partly drawn), the activation is 2.75%.

For the compound `Cc1ccc(S(=O)(=O)N(NC2=NS(=O)(=O)c3ccccc32)C(=O)c2ccccc2)cc1`, the activation is 0.43%.

Consider `CONc1nc2nonc2nc1NOC`, for which the activation is -3.04%.

Turning to `O=C(NCc1ccccc1)[C@@H]1CCCN1C(=O)[C@H]1CCCN1C(=O)c1cccc(Cl)c1`, the activation was 2.12%.

Regarding `O=C(Nc1ccc(C2CC2(Cl)Cl)cc1)c1cccc([N+](=O)[O-])c1` (stereo not drawn), the activation was 14.5% (active).

In the case of `Cc1ccc2nc(-c3ccc(CN4CCC(n5cc(-c6ccccc6)[nH]c5=O)CC4)cc3)c(-c3ccccc3)nc2c1`, the activation was 0.94%.

Take `Cc1csc(NC(=O)CSc2nnc(-c3cccnc3)o2)n1`: the activation is 4.01%.

Consider `COC(=O)C1CN(Cc2cn(Cc3ccc(F)cc3)nn2)CCS(=O)(=O)N1Cc1ccc(Cl)cc1` (stereo not drawn), for which the activation is -1.71%.

Consider `O=C(Nc1cccc(Cl)c1Cl)c1ccccc1NC(=O)C1CC=CCC1C(=O)O` (stereo not drawn), for which the activation was 5.07%.

Consider `COC(=O)[C@H](C(C)C)N(CCCc1cn(Cc2ccccc2)nn1)S(=O)(=O)c1ccc(F)cc1Br`, for which the activation is -3.54%.

In the case of `CC(=O)OCCN1CCCC12CCC(c1ccccc1)CC2` (stereo not drawn), the activation was -0.9%.

As for `CCC(=O)OCCCN1C(=O)CCC12CCC(c1ccccc1)CC2` (stereo not drawn), the activation was -0.73%.

Take `NC(=O)c1c(NC(=O)c2ccccc2)sc2c1CCCC2`: the activation was 13.5% (active).

With `O=C(N[C@H](C(=O)N1CCC[C@H]1C(=O)NCCc1ccccc1Cl)c1ccccc1)c1ccccc1`, the activation was -3.35%.

As for `O=C(COC(=O)c1cnc(Cl)c(Cl)c1)NCc1ccco1`, the activation is -3.41%.

`O=c1[nH]c(CCl)nc2cc(-c3ccc(Cl)cc3)sc12`: the activation was 12.9% (active).

As to `Fc1ccccc1-c1cc2cc3c(cc2cn1)OCO3`, the activation was 16.3% (active).

Regarding `O=C(NCCc1c[nH]c2ccccc12)OCc1cn(-c2c(F)cccc2F)nn1`, the activation was -0.77%.

In the case of `c1ccc(Cc2c(-c3ccco3)nc3c4ccccc4ccn23)cc1`, the activation was 22.7% (active).

For `O=C(CCc1ccccc1)Nc1nn[nH]n1`, the activation is 0.42%.

For the compound `COc1ccc(/C=N/Nc2ncnc3sc4c(c23)CCCC4)cc1O`, the activation was 5.98%.

With `COC(=O)C1=C(C)N(Cc2ccc(F)cc2)C(=S)NC1c1cccc(Cl)c1` (stereo not drawn), the activation is -2.2%.

For the compound `Cc1ccc(NC(=O)CC2C(=O)N(Cc3ccccc3)C(=S)N2NC(=O)c2cccc(F)c2)c(C)c1` (stereo not drawn), the activation is -3.58%.

On to `O=C(Cn1c(-c2cncs2)nc2ccccc21)NC1CCCC1`, for which the activation is 0.16%.

In the case of `CCCCOCCCNC(=O)C[C@H]1C[C@@]2(C(=O)OC)C(=C[C@H](COCc3ccccc3)O[C@@H]2C)N(Cc2cccc3ccccc23)C1=O`, the activation is 5.41%.

`O=C(O)C1C2C=CC(O2)C1C(=O)Nc1ccccn1` (stereo not drawn): the activation was 0.96%.

For `COC(=O)[C@]12C[C@H](CC(=O)NCCCCc3ccccc3)C(=O)N(Cc3ccc4c(c3)OCO4)C1=C[C@H](C(C)(C)C)O[C@@H]2C`, the activation was 0.98%.

In the case of `CCS(=O)(=O)c1ccc(-c2cccc(NC(=O)c3ccc(Br)o3)c2)nn1`, the activation is 3.52%.

`Nn1c(SCC(=O)N2c3ccccc3Sc3ccccc32)nnc1-c1n[nH]c2c1CCC2`: the activation was -2.62%.

Regarding `CCCCOCC1CN(CCCC)S(=O)(=O)c2c(Oc3ccc(F)cc3)cccc2O1` (stereo not drawn), the activation is 3.59%.

Consider `CC(=O)c1cccc(NC(=O)[C@@H](NC(N)=O)C(C)C)c1`, for which the activation is -2.72%.

On to `COc1ccc(CNS(=O)(=O)c2cc(Br)ccc2Br)cc1`, for which the activation was 1.03%.

Consider `O=C(CN1C(=O)c2ccccc2S1(=O)=O)N1CCc2ccccc21`, for which the activation is -10.8%.

Take `CC(=O)Nc1ccc(S(=O)(=O)NC2Cc3ccccc3C2)cc1`: the activation is -1.12%.

For `Cc1sc2ncnc(N3CCC(C(=O)Nc4nc5ccc(Cl)cc5s4)CC3)c2c1C`, the activation was 12.9% (active).

`Brc1ccccc1C1N=C(c2ccccc2)NO1` (stereo not drawn): the activation is 20.2% (active).

`O=C(OCc1ccc(-c2ccccc2)cc1)c1cccc(O)c1`: the activation is 7.53%.

As to `O=C(CNC(=O)c1ccccc1F)OCC(=O)c1c[nH]c2ccccc12`, the activation is 1.04%.

Turning to `CCCNC(=O)C1CC(=O)N(c2ccc(OCc3ccccc3)cc2)C1` (stereo not drawn), the activation is 11% (active).

In the case of `Cc1ccc(Cn2cc(CN3[C@@H](CC(C)C)COc4ccc(Cl)cc4S3(=O)=O)nn2)cc1`, the activation is 0.41%.

On to `O=C(CN1CCC(NC(=O)NCc2ccccc2)CC1)Nc1ccc2c(c1)OCCO2`, for which the activation was 1.23%.

On to `COc1ccc(C(=O)CSc2nnnn2C)c(OC)c1`, for which the activation was 1.57%.

Regarding `O=C(N/N=C/c1cccc2cccnc12)[C@H]1C[C@@H]1c1ccccc1`, the activation was -1.03%.

With `COC(=O)c1ccc(COC(=O)C2CCN(S(=O)(=O)c3c(Cl)cccc3Cl)CC2)o1`, the activation is -1.37%.

As to `CC1CCN(c2ccc(C(=O)O)cc2NS(=O)(=O)c2ccc(Br)s2)CC1`, the activation was -3.43%.

For `COc1ccc(OC)c(/C=C/C(=O)c2ccc3c(c2)OCO3)c1`, the activation is -2.94%.

With `Cc1ccc2c(c1)N(CC(=O)NCCc1ccc(Cl)cc1)C(=O)c1cccnc1O2`, the activation was 0.09%.

As for `Cc1ccc(-n2cc3ccc([N+](=O)[O-])cc3n2)cc1`, the activation was 17.1% (active).

Take `COc1ccc(NC(=S)N2N=CCC2c2ccccc2)cc1` (stereo not drawn): the activation is 16.5% (active).

In the case of `COc1ccc(N2CCN(CCNS(=O)(=O)c3ccc([N+](=O)[O-])cc3)CC2)cc1`, the activation is -4.01%.

Turning to `O=C(c1cccs1)N1CCCC(c2nc(-c3ccc(F)cc3)no2)C1` (stereo not drawn), the activation was 3.47%.

In the case of `COc1ccc(/C=C2/CCCc3ccccc3C2=O)cc1`, the activation is 16.7% (active).

On to `COC(=O)[C@@]12CCCCC3=C1N(CCC3)C(=O)[C@H]2CC(=O)NCc1cccc2ccccc12`, for which the activation was -3.73%.

With `Cc1ccc(SCCC(=O)NC(C(C)C)C(C)C)cc1`, the activation is -2.93%.

For `COc1ccc(CCC(=O)OCC(=O)Nc2ccc(C)c(S(=O)(=O)N(C)C)c2)cc1`, the activation is -1.79%.

Consider `Cc1cccc(C(=O)Nc2c(-c3ccc(F)cc3)nc3ncccn23)c1`, for which the activation was -2.47%.

Consider `CN(CCO)c1cccc2c1S(=O)(=O)N(Cc1cn(Cc3ccc(C(F)(F)F)cc3)nn1)Cc1ccccc1O2`, for which the activation was 4.36%.

Regarding `Cc1ccc2nc(-c3cccnc3)c(NC3CCCC3)n2c1`, the activation was -2.27%.

Take `CN(CCc1ccccc1)c1ccc([N+](=O)[O-])cn1`: the activation is 2.43%.

In the case of `COc1ccc(CNC(=O)COC(=O)c2c(C)nn(-c3ccccc3)c2C)cc1OC`, the activation was -3.17%.

`O=C(N1CCOCC1)N1CC[C@H]2[C@H](CCCN2Cc2ccc(F)cc2)C1`: the activation is -0.84%.

For the compound `N#Cc1c(N)nc2c(c1N)CC(C(F)(F)F)O2` (stereo not drawn), the activation is 2.74%.

Values taken from PubChem BioAssay AID687014 (The Scripps Research Institute Molecular Screening Center, 2013).
